# Laboratory results reported in PubChem BioAssay AID1259343 (VanderVen Lab, College of Veterinary Medicine, Cornell …, 2017).
# Among all 6,200 compounds or so, about 2,900 (47%) were called active. So high a share suggests a set chosen from earlier hits. The list shows a part of the results. Unmarked numbers belong to inactive results. Rule as the data show it: active = inhibition above about 50%; inactive = the rest.
# Assay: Mycobacterium tuberculosis growth inhibition, primary screen (AID 1259343)
# Conditions: inhibition: at 10 µM, active compounds read high; outcome: 10 uM
row,Compound,inhibition
1,Nc1ncc(Cc2ccc(Br)cc2)s1,46.1%
2,COc1cccc(-c2cc(CC(=O)NCCC3=CCCCC3)no2)c1,83.2% (active)
3,COc1cccc(-c2cc(C(=O)O)n3nc(-c4ccccc4)cc3n2)c1,104% (active)
4,Cc1cc(C)nc(Oc2ccc(Br)cc2Br)n1,75.3% (active)
5,N=c1oc2c([N+](=O)[O-])cc(Cl)cc2cc1-c1nc2ccccc2s1,-34.4%
6,CC(C)c1nnc(SCc2cccnc2)c2c1cnn2-c1ccc(F)cc1,48%
7,CC(Oc1ccccc1)C(=O)Nn1cnc2c(cnn2-c2ccc(F)cc2)c1=O (stereo not given),70.4% (active)
8,COc1ccc(C2=NOC(CNCc3cccc(C(F)(F)F)c3)C2)cc1 (stereo not given),43.6%
9,Cc1ccc2oc(CN3CCN(c4cc(N)nc(N)n4)CC3)c(C)c2c1,34.6%
10,CC(=O)N1CCC(NS(=O)(=O)c2ccc3c(c2)CCCC3)CC1,86.8% (active)
11,Cc1ccccc1-c1nc(CN2CCN(c3ncc4ccccc4n3)CC2)c(C)o1,20.3%
12,OCC1(Cc2ccccc2)CCCN(Cc2ccc(OC(F)(F)F)cc2)C1 (stereo not given),20.7%
13,O=C(Nc1ccc(C(=O)O)c(O)c1)c1cc(Cl)cc(Cl)c1,25.6%
14,O=C1NC(=O)C(Nc2ccc(I)cc2)S1 (stereo not given),27.9%
15,Oc1ccc2oc3c(c2c1)CCCC3,44.4%
16,COCCCNc1ncnc2c1c(-c1ccccc1)cn2-c1ccc(OC)cc1,91.3% (active)
17,Cc1ccc(Cl)cc1NCc1cnc(Cl)s1,26.4%
18,C=C(C)c1cccc(C(C)(C)NC(=O)Nc2ncccn2)c1,-1.81%
19,NC(=O)c1ccn(-c2cccc(Br)c2)n1,10.3%
20,COc1cc(C(=O)Nc2cc(Cl)ccc2N2CCSCC2)ccc1C,12.9%
21,COc1ccc(CSc2nnc(SCC(=O)N3CCCCCC3)s2)cc1,26.9%
22,CCN(C(=O)c1cccc(Br)c1C)c1ccccc1,-6.9%
23,COc1cccc(Oc2ccc(C(F)(F)F)cc2NC(C)=O)c1,82.6% (active)
24,O=C1Nc2ncccc2Oc2cc(F)cc(O)c21,81.3% (active)
25,COc1ccc(NC(=O)CNc2cc3c(cc2Cl)OCCCO3)cc1Cl,92.9% (active)

row,Compound,inhibition
1,CC(C)c1ccc(NC(=O)C2CCS(=O)(=O)C2)cc1 (stereo not given),75.6% (active)
2,O=C(O)C1C2C=CC(C2)C1C(=O)Nc1nc(-c2ccc(Cl)s2)cs1 (stereo not given),35.5%
3,CCCc1cc(=O)[nH]c(-n2nc(C)cc2NC(=O)c2cccc(Br)c2)n1,101% (active)
4,COC(=O)c1ccc(-c2noc(CN3CCC(C(O)Cc4ccccc4)CC3)n2)cc1 (stereo not given),14.8%
5,NC(=O)c1ccc(C(=O)N2CCC(=Cc3ccccc3)CC2)cc1,-6.19%
6,O=C(Nc1ccc(Oc2ccc(Cl)cc2)c(Cl)c1)c1cc(I)cc(I)c1O,101% (active)
7,CC(C)c1nc(SCC(=O)N(C)CCOc2ccc(Cl)cc2)n[nH]1,34.8%
8,Cc1cc(C(O)c2ncc(-c3ccc(Cl)cc3)[nH]2)ccc1F (stereo not given),84.8% (active)
9,CSc1nc2cc(NC(=S)NC(=O)c3ccccc3)ccc2s1,91.3% (active)
10,CCOC(=O)c1cnn(Cc2ccc(C)cc2)c1N,71.9% (active)
11,N#CCOc1ccc(CNc2ncc(Br)cn2)cc1,33.8%
12,O=C(CCl)N1CCN(c2ccccc2F)CC1,97.1% (active)
13,O=C(NC1CC1c1ccccc1)C1(c2ccccc2)CCC1 (stereo not given),38.3%
14,Cc1cccc(-c2nc3c(NCc4cccc(N(C)C)c4)nccc3[nH]2)c1,76.8% (active)
15,Cc1nc(-n2nc(-c3ccco3)cc2NC(=O)CC(C)C)[nH]c(=O)c1C,101% (active)
16,COc1ccc(NC(=O)C2Cc3ccc(C)cc3S2)cc1 (stereo not given),21.4%
17,COc1cccc(C2Oc3ccccc3C3CC(c4ccc5c(c4)OCCO5)=NN32)c1 (stereo not given),103% (active)
18,CCOC(=O)CSc1ncnc2c1nnn2Cc1ccc(Cl)cc1,-17.6%
19,Cc1cc(-c2nc3cccnc3s2)ccc1NS(=O)(=O)c1ccc(F)cc1F,74.7% (active)
20,COc1ccc(C2=NOC(CNCc3cccc(F)c3)C2)cc1 (stereo not given),76.2% (active)
21,CC1CCC(NC(=O)c2sccc2-n2cccc2)CC1 (stereo not given),87.7% (active)
22,O=C(NCC(O)COc1ccc(C(F)(F)F)cc1)c1ccccc1Cl (stereo not given),22.8%
23,O=C(NN1CCOCC1)c1ccc(Oc2ccc(F)cc2)cc1,89.4% (active)
24,Cc1nc(CCNC(=O)c2cc(COc3ccc4c(c3)CCCC4)on2)sc1C,67.7% (active)
25,Cc1ccc(CSc2nc(CC(=O)NCc3cccs3)cs2)cc1,60.2% (active)
